Laboratory results published in ChEMBL document CHEMBL1157539, “Thousands of chemical starting points for antimalarial lead identification” (Nature, 2010).

Assays:
Format in all cases: functional
[1] = test system: Plasmodium falciparum; assay: GSK_TCMDC: Inhibition of Plasmodium falciparum 3D7 in whole red blood cells, using parasite LDH activity as an index of growth. Test compounds present at 2uM
[2] = test system: Plasmodium falciparum; assay: GSK_TCMDC: Inhibition of Plasmodium falciparum Dd2 in whole red blood cells, using parasite LDH activity as an index of growth. Test compounds present at 2uM
[3] = test system: HepG2; assay: GSK_TCMDC: Percent inhibition of human HepG2 cell line. Test compounds present at 10uM.

| SMILES | Inhibition [1] [%] | Inhibition [2] [%] | Inhibition [3] [%] |
| --- | --- | --- | --- |
| O=C(O)C(F)(F)F.c1cc(-c2ccc(CNC3CCOCC3)cc2)cc(-c2nc3ccccc3[nH]2)c1 | 100 | 100 | 30 |
| CC1(C)C(N(O)C(=O)Nc2ccc(Cl)c(Cl)c2)N(c2ccc(Cl)c(Cl)c2)C(=O)N1CCc1ccccc1 (stereo not given) | 91 | 93 | 10 |
| COC1CCC(C(=O)Nc2ccc(-c3cccc(-c4nc5cc(C(F)(F)F)ccc5[nH]4)c3)cc2)CC1 (stereo not given) | 85 | 48 | 69 |
| Fc1ccc2[nH]c(-c3ccc(-c4ccc(CNCCN5CCNCC5)cc4)s3)nc2c1.O=C(O)C(F)(F)F | 96 | 2 | 24 |
| CC(C)(C)c1ccc(CN2CCC(CNC(=O)c3cc(-c4ccccc4Cl)cs3)C2)cc1.O=C(O)C(F)(F)F (stereo not given) | 100 | 56 | 33 |
| O=[N+]([O-])c1ccc(-c2ccc(C=NNc3nc(Nc4ccccc4)nc(Nc4ccccc4)n3)o2)cc1 | 91 | 12 | 0 |
| COCC(C)n1c(SC(C)C(=O)Nc2cc([N+](=O)[O-])ccc2Cl)nc2ccccc2c1=O (stereo not given) | 95 | 94 | 0 |
| COc1cccc(C2(c3cccc(OC)c3)N=C(N)N(CCCc3ccccc3)C2=O)c1.O=CO | 98 | 93 | 3 |
| CS(=O)(=O)NCCCNCc1ccc(-c2cccc(-c3nc4cc(C(F)(F)F)ccc4[nH]3)c2)cc1.O=C(O)C(F)(F)F | 100 | 83 | 17 |
| Cn1nc(C(F)(F)F)c(-c2ccc(F)cc2)c1NC(=O)Nc1ccc(F)cc1F | 100 | 98 | 11 |
